# NOMO-1 viab: NOMO-1 AML cell viability reduction, primary screen, STK33 inhibitor project, CellTiter-Glo luminescence | NOMO-1 AML viability, 72 h | inhibition, % (test concentration not listed) | hit rate 7.5% among 37,000; in the data active means inhibition above about 80%
# PD-1 reversal: activators reversing PD-1 mediated T-cell inhibition, primary screen, luminescence, primary human CD4 T cells, PD-L1 beads | CellTiter-Glo 96 h | activation, % (concentration not given with the values) | 29,000 tested, under 10 active | AID 2316, 2010; call rule not given here;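 further: 0% = median vehicle wells and 100% = positive control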
# Shh pathway inh: Hedgehog pathway signaling inhibitors, primary screen, luminescence, Shh-LIGHT2 cells, Gli-luciferase; Shh-LIGHT2 Gli-luciferase reporter, 30 h; inhibition, % (no concentration beside the values); hit rate 2.1% among 22,000; AID 2313, 2010;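 active means mean inhibition across valid replicates above about 65%, limit read from the data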;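 further: pathway switched on by Shh-conditioned medium diluted 1 in 25 in low serum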
# Active calls of the source: *; ? = inconclusive; / = no result shown. An excerpt weighted towards active compounds, which were near 7.7% of everything screened.
SMILES,NOMO-1 viab,PD-1 reversal,Shh pathway inh
C[C@H]1CN([C@@H](C)CO)C(=O)Cc2cc(NC(=O)NC3CCCCC3)ccc2O[C@@H]1CN(C)Cc1ccncc1,18,1,/
Cc1cc(=O)[nH]c(SCCOc2c(C)ccc(C)c2Cl)n1,35,2,/
CCn1c2ccccc2c2cc(NC(=O)CN3C(=O)c4ccccc4C3=O)ccc21,29,/,/
Cc1noc(C)c1S(=O)(=O)Nc1ccc2c(c1)C(=O)N([C@@H](C)CO)C[C@H](C)[C@@H](CN(C)Cc1ccc(Cl)c(Cl)c1)O2,-4,-3,42
COc1ccc(C(C)C)cc1S(=O)(=O)Nc1ccccn1,-15,1,/
C[C@@H]1CN([C@@H](C)CO)C(=O)c2cccc(NC(=O)Nc3ccc4c(c3)OCO4)c2O[C@@H]1CN(C)Cc1ccc(Oc2ccccc2)cc1,95*,-4,56
O=C(CS(=O)c1ccc(C(F)(F)F)cc1[N+](=O)[O-])Oc1ccc(Cl)cc1 (configuration not stated),110*,-12,/
O=C(Cc1ccccc1)c1ccccc1C(=O)NCc1cccs1,26,-5,-17
CCC(=O)Nc1ccc2c(c1)N(CC)C(C)(C)CC2C (configuration not stated),99*,1,29
CS(=O)(=O)N(CC(=O)Nc1ccc(Cl)c(Cl)c1)c1ccc(I)cc1,53,-2,/
C[C@H]1CN([C@@H](C)CO)C(=O)c2cc(NC(=O)Nc3ccc(C(F)(F)F)cc3)ccc2O[C@@H]1CN(C)S(=O)(=O)c1ccccc1,20,-3,/
CCn1c(SCC(=O)Nc2cccc(Cl)c2)nnc1-c1ccc(Cl)cc1Cl,52,-2,/
C[C@@H]1CCCCO[C@H](CN(C)C(=O)Nc2ccc(C(F)(F)F)cc2)[C@@H](C)CN([C@H](C)CO)C(=O)c2cc(NS(=O)(=O)c3ccc(F)cc3)ccc2O1,65,/,31
Cc1cc(C)c2oc(-c3ccc(NC(=O)COc4ccc(Br)cc4)cc3O)nc2c1,13,0,-219
C[C@H]1CN([C@@H](C)CO)C(=O)c2cc(NC(=O)C3CCCCC3)ccc2O[C@@H]1CN(C)Cc1ccncc1,25,-2,/
COc1ccc(-n2c(SCC(=O)NC3CCCCC3)nnc2-c2cccs2)cc1,1,0,/
CCOC(=O)c1c(-c2ccccc2)oc2ccc(O)c(CSCC(=O)Nc3ccccc3)c12,126*,-1,/
COCCCNC(=O)c1cc(-c2ccccc2)nc2c(C)cc(C)cc12,41,-2,/
CC(=O)Nc1ccc(-c2nnc(SCC(=O)Nc3cc(Cl)cc(Cl)c3)n2C)cc1,12,2,/
Cc1cc(C)c(S(=O)(=O)N(CC(=O)Nc2ccccc2C(F)(F)F)C2CCCCC2)c(C)c1,33,0,/
Cc1sc(NC(=O)c2ccccc2)c(C(=O)NCc2cccnc2)c1C,4,0,/
CCc1ccc(-n2nc3ccc(NC(=O)COc4ccccc4[N+](=O)[O-])cc3n2)cc1,33,1,/
C[C@@H]1CN([C@H](C)CO)C(=O)c2cccc(NC(=O)c3ccncc3)c2O[C@H]1CN(C)Cc1ccc(Oc2ccccc2)cc1,91*,-4,?
C[C@H]1CN([C@@H](C)CO)C(=O)c2cccc(NC(=O)Nc3ccc(F)cc3)c2O[C@H]1CN(C)S(=O)(=O)c1ccc(F)cc1,20,1,83*
CCn1c(SCC(=O)Nc2ccccc2F)nnc1-c1cccc(N)c1,-6,3,/
SMILES,NOMO-1 viab,PD-1 reversal,Shh pathway inh
Cc1cccc(NC(=O)c2ccc(OC(C)C(=O)Nc3ccc(Br)cc3)cc2)c1C (configuration not stated),115*,0,/
COc1cccc2cc(-c3nnc(SCC(=O)Nc4cccc(Br)c4)n3C)oc12,107*,-14,/
CC(=O)O[C@H]1C(=O)[C@@]2(C)C([C@H](OC(=O)c3ccccc3)[C@]3(O)C[C@H](OC(=O)[C@H](O)[C@@H](NC(=O)c4ccccc4)c4ccccc4)C(C)=C1C3(C)C)[C@]1(OC(C)=O)CO[C@@H]1C[C@@H]2O (some centres not stated),98*,-2,-43
COc1ccc2c(c1OC)CN(C)CCc1cc3c(cc1C(=O)C2)OCO3,6,-2,5
COC(/C=C/C(OC(C)=O)C(C)OC(C)=O)C(O)C1CC=CC(=O)O1 (configuration not stated),27,0,3
CNC(=O)CN(c1cc(C)ccc1OC)S(C)(=O)=O,6,1,/
C[C@H]1CN([C@@H](C)CO)C(=O)Cc2cc(NC(=O)Nc3ccc(F)cc3)ccc2O[C@@H]1CN(C)S(=O)(=O)c1ccc(Cl)cc1,0,1,-20
Cc1cc(Cl)c(S(=O)(=O)Nc2ccc(F)cc2)cc1OCC(N)=O,-4,2,/
Cc1nc(SCC(N)=O)c2c(C)c(C)sc2n1,0,3,/
O=c1c2c(nc3nc(NCc4cccc([N+](=O)[O-])c4)[nH]n13)CCC2,28,/,/
COc1ccc(NC(=O)N(C)C[C@@H]2Oc3ccc(NS(=O)(=O)c4ccc(Cl)cc4)cc3CC(=O)N([C@@H](C)CO)C[C@@H]2C)cc1,6,/,-13
C[C@H](CO)N1C[C@H](C)[C@@H](CN(C)Cc2ccc(C(=O)Nc3ccccc3N)cc2)Oc2c(NS(=O)(=O)c3ccccc3)cccc2C1=O,53,2,/
COc1ccc(S(=O)(=O)Nc2ccc3c(c2)C(=O)N([C@H](C)CO)C[C@H](C)[C@H](CN(C)Cc2ccc(C(=O)Nc4ccccc4N)cc2)OCCCC[C@@H](C)O3)cc1,126*,-1,/

# From PubChem
